Assay [1] is described as follows: ATG_XTT_Cytotoxicity: Cytotoxicity Assessment in the Attagene TRANS-FACTORIAL HepG2 Assay (AID 2283584; active = hit-call score of the fitted dose curve at least 0.9, where 1 is the maximum;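 for AC50: cells exposed to compound for 24 h before reading; active means loss of viability signal versus DMSO baseline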). The method in brief: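 XTT readout of cell number in transfected HepG2 cells, 24 h post-dosing; DMSO serves as negative control and baseline, with activity taken as loss of viability signal.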
Read-out in assay [2]: TIMP1, TIMP1 (gene 7076)
The assay can be described thus: LTEA_HepaRG_TIMP1: Life Technologies and Expression Analysis (LTEA) Assay for TIMP1 using HepaRG (AID 2283534). To be noted: mRNA level, 48 h; actives raise or lower the signal. Put shortly:
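HepaRG, 48 h exposure, 8-pt half-log series from 100 uM in 0.5% DMSO, duplicates; TIMP1 transcript by Fluidigm qRT-PCR, housekeeping-normalized; bidirectional curve fit vs DMSO baseline.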

Read-out in assay [3]: Tumor necrosis factor receptor 1 (TNFRSF1A), TNFRSF1A (gene 7132)
The assay can be described thus: LTEA_HepaRG_TNFRSF1A: Life Technologies and Expression Analysis (LTEA) Assay for Tumor necrosis factor receptor 1 (TNFRSF1A) using HepaRG (AID 2283535). To be noted: mRNA level, 48 h; actives raise or lower the signal. Put shortly:
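HepaRG, 48 h plating then 48 h chemical exposure, serum-free induction media; 8-pt CRC from 100 uM, half-log, 0.5% DMSO vehicle, duplicates. Readout: TaqMan qRT-PCR (Fluidigm), housekeeping-gene normalized; bidirectional fit vs DMSO.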

Read-out in assay [4]: Thyroid Hormone Responsive (THRSP), THRSP (gene 7069)
The assay can be described thus: LTEA_HepaRG_THRSP: Life Technologies and Expression Analysis (LTEA) Assay for Thyroid Hormone Responsive (THRSP) using HepaRG (AID 2283536). The settings on record: mRNA level, 48 h; actives raise or lower the signal. The method in brief:
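mRNA induction or loss relative to 0.5% DMSO vehicle was fitted bidirectionally across an eight-point curve whose highest exposure was 100 uM. Human HepaRG liver cells received chemicals in duplicate over 48 h before RNA extraction.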

Read-out in assay [5]: UDP glucuronosyltransferase (UGT1A1), UGT1A1 (gene 54658)
The assay can be described thus: LTEA_HepaRG_UGT1A1: Life Technologies and Expression Analysis (LTEA) Assay for UDP glucuronosyltransferase (UGT1A1) using HepaRG (AID 2283538). The settings on record: mRNA level, 48 h; actives raise or lower the signal. The method in brief: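 Differentiated human HepaRG cells in serum-free induction medium were exposed in duplicate for 48 h to eight half-log concentrations up to 100 uM in 0.5% DMSO. UGT1A1 mRNA was quantified by TaqMan qRT-PCR, normalized to ACTB, GAPDH and POLR2A, and fitted bidirectionally against DMSO.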

Read-out in assay [6]: UDP glucuronosyltransferase (UGT1A6), UGT1A6 (gene 54578)
The assay can be described thus: LTEA_HepaRG_UGT1A6: Life Technologies and Expression Analysis (LTEA) Assay for UDP glucuronosyltransferase (UGT1A6) using HepaRG (AID 2283539). To be noted: mRNA level, 48 h; actives raise or lower the signal. Put shortly:
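qRT-PCR readout of UGT1A6 mRNA (normalized to ACTB/GAPDH/POLR2A) in differentiated HepaRG cells after 48 h chemical exposure; 8 concentrations, top 100 uM, half-log steps, 0.5% DMSO. Bidirectional curve fit relative to DMSO baseline.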

Read-out in assay [7]: X-box binding protein 1 (XBP1), XBP1 (gene 7494)
The assay can be described thus: LTEA_HepaRG_XBP1: Life Technologies and Expression Analysis (LTEA) Assay for X-box binding protein 1 (XBP1) using HepaRG (AID 2283540). The settings on record: mRNA level, 48 h; actives raise or lower the signal. Put shortly:
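HepaRG, 48 h exposure, 8-pt half-log CRC top 100 uM, 0.5% DMSO vehicle, duplicates. Readout: TaqMan qRT-PCR of XBP1 mRNA, housekeeping-normalised (ACTB/GAPDH/POLR2A); bidirectional fit vs DMSO baseline.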

Assay [8] is described as follows: LTEA_HepaRG_LDH_cytotoxicity: Cytotoxicity Assessment in the Life Technologies and Expression Analysis (LTEA) Assay (AID 2283563; active = hit-call score of the fitted dose curve at least 0.9, where 1 is the maximum;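 for AC50: LDH activity released into spent culture medium as a marker of cell death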). Put shortly: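 HepaRG (human liver line), 48 h exposure, 8-pt half-log series from 100 uM, 0.5% DMSO vehicle, duplicates. Read-out: LDH in spent medium. Positive-direction fit vs DMSO baseline.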
Read-out in assay [9]: Cellular tumor antigen p53 (Homo sapiens) (UniProt P04637)
The assay can be described thus: LTEA_HepaRG_TP53: Life Technologies and Expression Analysis (LTEA) Assay for Tumor Protein P53 (TP53) using HepaRG (AID 2283537). To be noted: mRNA level, 48 h; actives raise or lower the signal. Put shortly:
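Gain or loss of TP53 mRNA signal is scored relative to 0.5% DMSO after 48 h chemical treatment of HepaRG liver cells, tested in duplicate at eight half-log concentrations up to 100 uM.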

Usually AC50 stands for the concentration giving half of the maximal activity seen.

Inconclusive results are not listed. Activity calls are given as the source filed them. Rule for the calls, unless noted: active = hit-call score of the fitted dose curve at least 0.9, where 1 is the maximum; inactive = score below 0.9.

Sequence of Cellular tumor antigen p53 (Homo sapiens) (P04637 whole entry, looked up): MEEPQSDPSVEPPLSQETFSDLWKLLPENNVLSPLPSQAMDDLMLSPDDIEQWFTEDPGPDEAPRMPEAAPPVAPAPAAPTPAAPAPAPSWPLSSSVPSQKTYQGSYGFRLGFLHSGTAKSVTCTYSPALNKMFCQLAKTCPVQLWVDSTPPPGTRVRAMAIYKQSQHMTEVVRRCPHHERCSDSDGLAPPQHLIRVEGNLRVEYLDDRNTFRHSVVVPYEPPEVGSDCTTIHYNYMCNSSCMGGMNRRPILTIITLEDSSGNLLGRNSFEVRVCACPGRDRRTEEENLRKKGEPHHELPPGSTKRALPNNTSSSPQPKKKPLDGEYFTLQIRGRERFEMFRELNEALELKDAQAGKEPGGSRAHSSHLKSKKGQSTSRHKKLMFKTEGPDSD

On to `CC(C)(COCC1CO1)COCC1CO1` (stereo not drawn), for which the call in [1] was inactive.

Turning to `CC(C)N(C(=O)CCl)c1ccccc1`, in assay [1], the AC50 is 31.2 µM (active).

For the compound `C=CCc1ccccc1O`, the result in assay [1] was inactive.

In the case of `O=C(O)C1(c2ccc3c(c2)OC[C@H](Cc2ccc(-c4ccccc4)cc2)[C@H]3O)CCCC1`, the AC50 in assay [2] was 78.8 µM (active); in assay [8] it was 77.6 µM (active). Further, the compound was called inactive in [3], in assay [4], in assay [5], in [6] and in [7].

Turning to `CC(C)(C)c1ccccc1O`, the call in assay [2], in [3], in assay [4], in [6], in [7] and in [8] was inactive. The outcome in [1] was inactive. Besides, the AC50 in assay [5] was 4.14 µM (active).

For the compound `CNC(=O)N(C)c1nc2ccccc2s1`, the result in assay [1] was inactive.

For the compound `C=CCOC(N)=O`, the result in assay [1] was inactive.

With `N#Cc1ccccc1N`, the compound was classed as inactive in [1].

For `N#Cc1cccnc1`, the call in assay [2], in assay [3], in [4], in assay [5], in assay [6] and in assay [7] was inactive. The compound was called inactive in assay [8] and in [1].

For the compound `COc1ccccc1N`, the result in [2], in assay [3], in assay [4], in assay [5], in assay [6] and in [7] was inactive. The call in assay [8] and in assay [1] was inactive.

Take `Clc1cccc(Cl)c1Cl`: the call in assay [2], in [3], in assay [4], in assay [5], in assay [6] and in assay [7] was inactive. Also, the outcome in assay [8] was inactive.

On to `NC(=O)CCl`, for which, in assay [1], the outcome was inactive.

As to `CS(=O)(=O)c1ccc(C(=O)C2C(=O)CCCC2=O)c(Cl)c1COCC(F)(F)F`, in assay [1], the result was inactive.

As for `Oc1c(Cl)cc(Cl)cc1Cl`, the result in assay [2], in assay [3], in assay [4], in [5], in [6] and in [7] was inactive. Besides, in assay [9], the AC50 was 50 µM (active).

Turning to `CCCCCCCCCCCCc1cccc(S(=O)(=O)O)c1`, the outcome in [2], in assay [3], in [6], in assay [7] and in [8] was inactive. The values for the AC50 in [4], in assay [5] and in [1] were 66.9 µM (active), 22.9 µM (active) and 139 µM (active), respectively.

On to `COc1nn(C(=O)NS(=O)(=O)c2ccccc2OC(F)(F)F)c(=O)n1C`, for which, in assay [1], the outcome was inactive.

For `Clc1cccc(Cl)c1`, the compound was classed as inactive in [2], in assay [3], in assay [4], in assay [5], in [6] and in assay [7]. Also, the call in assay [8] was inactive.

Take `CCCSP(=S)(OCC)Oc1ccc(SC)cc1` (stereo not drawn): the call in [1] was inactive.

On to `OCCN(CCO)CCO`, for which the result in [2], in [3], in assay [4], in [5], in assay [6] and in assay [7] was inactive. The call in [8] and in assay [1] was inactive.

The values are drawn from PubChem BioAssay (EPA / NIEHS).
